Records with an inconclusive call do not appear. Where a call stands in place of a potency, no number is given. Calls of active or inactive are those of the source. Calls come from the whole dose curve; as a rule, active = well fitted inhibition curve with a large enough effect; inconclusive = small, poorly fitted or top-dose-only effect; inactive = flat fitted curve, though single readings scatter.

Drawing on PubChem BioAssay (NCATS), this text covers outcome and Potency for 32 compounds.

The subject of the experiment is CRL-7250. In words: qHTS assay to identify novel small-molecules to repurpose for Merkel cell carcinoma treatment (AID 1296009). Note: nearly all actives have a fitted effect of over 60% in size. The following applies: MCC and control cell lines, CellTiter-Glo viability, 72 h; series mostly up to 92 µM. In a few lines: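 Cell viability measured by CellTiter-Glo following 72 hr compound treatment at 37 degree celsius, with NPC and MIPE libraries tested in 8- and 11-point concentration series.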
As to `COc1cc(Nc2nc3c(s2)CCCC3c2ccccc2)ccc1-n1cnc(C)c1` (configuration not stated), the outcome was “inactive [at 9.27 µM]”.
Take `O=C(O[C@H]1[C@@H]2C=CO[C@@H](O[C@@H]3O[C@H](CO)[C@@H](O)[C@H](O)[C@H]3O)[C@@H]2[C@@]2(CO)O[C@@H]12)c1ccc(O)c(O)c1`: the Potency result is “inactive”.
On the same count and under the same terms, as for `CC1CC(=O)C2=C(O1)OC1(C)CCC3C(C)(C)C4OC4C(=O)C3(C)C1C2` (configuration not stated), the entry is “inactive”; as for `COc1cc(C(C)=O)c(OC)c2c1OC(C)(C)C=C2`, “inactive”.
Still for that read-out and setting: for `CC1(C)CC[C@]2(C(=O)O)CC[C@]3(C)C(=CCC4[C@@]5(C)C[C@@H](O)[C@H](O)[C@@](C)(CO)C5[C@H](O)C[C@]43C)[C@@H]2C1` (some centres not stated) the value was “inactive”; for `CC1CCC2(C(=O)OC3OC(CO)C(O)C(O)C3O)CCC3(C)C(=CCC4C5(C)CCC(O)C(C)(CO)C5CCC43C)C2C1(C)O` (configuration not stated), “inactive”.
Regarding `NCc1c[nH]c(=S)n1[C@@H]1CCc2c(F)cc(F)cc2C1`, the Potency entry was “inactive”.
Turning to `C=CC1(C)CC(OC(=O)/C(C)=C\COC(C)=O)C(C(=C)C(=O)O)C(O)C1C(=C)CO` (configuration not stated), the Potency entry was “inactive”.
As to `C[C@H](C(=O)NC1CCCC1)N(C(=O)Cn1nnc(-c2ccc3c(c2)OCO3)n1)C1CCCCC1`, the Potency entry was “inactive”.
Still for that read-out and setting: for `CC(C)[C@@H]1C(=O)N(S(C)(=O)=O)[C@@H]2CCN(C(=O)/C=C/CN3CCCCC3)[C@H]21` the value was “inactive”; for `CCC(COC)n1nnc2c(Nc3ccc(OC)cc3C)nc(C)cc21` (configuration not stated), “inactive”.
Still for that read-out and setting: as for `O=C(O)CCc1cccc(O[C@@H]2O[C@H](CO)[C@@H](O)[C@H](O)[C@H]2O)c1O`, the entry is “inactive”; as for `COc1cc(OC)cc(C(=O)Nc2ccc(Cl)c(-c3nc4ccc(N(C)C)cc4[nH]3)c2)c1`, “inactive”.
On the same count and under the same terms, for `CC(c1ncncc1F)C(O)(Cn1cncn1)c1ccc(F)cc1F` (configuration not stated) the value was “inactive”.
On to `OC[C@H]1O[C@@H](OCCc2ccccc2)[C@H](O[C@@H]2OC[C@@H](O)[C@H](O)[C@H]2O)[C@@H](O)[C@@H]1O`, for which the Potency entry is “inactive”.
Take `COc1cnc(-n2cnc(C)n2)c2[nH]cc(C(=O)C(=O)N3CCN(C(=O)c4ccccc4)CC3)c12`: the Potency result is “inactive”.
Take `CC1CC=C2C1CC1(O)C(=O)CC2(C)C1(C)CO` (configuration not stated): the Potency result was “inactive”.
On the same count and under the same terms, as for `C=CC1(C)CC2=CCC3C(C)(C(=O)O)CCCC3(C)C2CC1OC(C)=O` (configuration not stated), the entry is “inactive”; as for `COc1cccc(-c2ccc([C@@H](Oc3cc(-c4ccc(C[C@H](N)C(=O)O)cc4)nc(N)n3)C(F)(F)F)cc2)c1`, “inactive”.
Still for that read-out and setting: for `CO[C@@H](Cc1ccc(OCCc2nc(-c3ccccc3)oc2C)c2ccsc12)C(=O)O` the value was “inactive”.
The same measure, in the same setting: as for `CC12CC34C=CC(=O)C(C)(CCC(=O)O)C3C(CC1C4)O2` (configuration not stated), the entry is “inactive”.
On to `CC(C)[C@](O)(c1ccc2cc(OC(F)F)c(OC(F)F)cc2c1)c1cn[nH]n1`, for which the Potency result was “inactive”.
Consider `O=C(/C=C/c1ccc(O)c(O)c1)OC[C@H]1O[C@@H](OC2CCCCC2O)[C@H](O)[C@@H](O)[C@@H]1O` (some centres not stated), for which the Potency result is “inactive”.
For the compound `CCOc1ccc(C(Nc2ccccn2)c2ccc3ccc(C)nc3c2O)cc1C` (configuration not stated), the Potency result was “inactive”.
Consider `CC(=O)c1c(O)cc2cccc3c2c1CC(C)(O)O3` (configuration not stated), for which the Potency result was “inactive”.
In the case of `O=S(=O)(Nc1cc(Cl)c(Oc2cnc3ccccc3c2)c(Cl)c1)c1ccc(Cl)cc1Cl`, the Potency result is “inactive”.
Still for that read-out and setting: for `COc1ccc(C(O[C@@H]2O[C@H](CO)[C@@H](O)[C@H](O)[C@H]2O)C(CO)Oc2ccc(/C=C/CO)cc2OC)cc1O` (some centres not stated) the value was “inactive”.
The same measure, in the same setting: as for `C=C1C(=O)O[C@@H]2C[C@H](C)[C@@]3(O)C=C(C(C)=O)[C@]4(CC3C[C@H]12)C(=O)O[C@H]1C[C@@H](C)C(CCC(C)=O)=CC[C@H]14` (some centres not stated), the entry is “inactive”.
As for `C/C=C(\C)C(=O)OC1C2(O)CC3=C4CC(=O)OC(c5ccoc5)C4(C)CCC3C(C)(C2=O)C(C(OC(C)=O)C(=O)OC)C1(C)C` (configuration not stated), the Potency result is “inactive”.
As for `C[C@@H]1O[C@@H](O[C@H]2[C@H](O[C@H]3[C@H](O[C@H]4CC[C@@]5(CO)C(CC[C@]6(C)C5CC=C5C7CC(C)(C)C[C@@H](O)[C@]7(C)CC[C@]56C)C4(C)C)O[C@H](C(=O)O)[C@@H](O)[C@@H]3O)OC[C@@H](O)[C@@H]2O)[C@H](O)[C@H](O)[C@H]1O` (some centres not stated), the outcome is “inactive [at 9.27 µM]”.
`O=c1c2ccccc2nc2n1CCC2O` (configuration not stated): the Potency result is “inactive”.
Regarding `CC1(C)CC[C@]2(C(=O)O)[C@H](O)C[C@]3(C)C(=CCC4[C@@]5(C)CC[C@H](O[C@@H]6O[C@H](CO[C@@H]7OC[C@H](O)[C@H](O)[C@H]7O[C@@H]7OC[C@H](O)[C@H](O)[C@H]7O)[C@@H](O)[C@H](O)[C@H]6O)C(C)(C)C5CC[C@]43C)[C@@H]2C1` (some centres not stated), the outcome was “inactive [at 9.27 µM]”.
